From PubChem BioAssay AID504848 (National Center for Advancing Translational Sciences (NCATS), 2011)
Out of some 2,300 compounds screened, about 1,400 (61%) were called active. Not shown: some 29% with an inconclusive outcome. The call rests on the fitted dose curve; in most records, active means well fitted inhibition curve with a large enough effect; inconclusive means small, poorly fitted or top-dose-only effect, or effect the other way; inactive means no such curve, though single readings can be large or run the other way. So high a share suggests a set chosen from earlier hits. The list shows a part of the results.

Assay: Confirmation screen for delayed death inhibitors of the malarial parasite plastid, 96 hour incubation; further: nearly all actives have a fitted effect of over 60% in size
Details: P. falciparum luciferase growth in erythrocytes; series mostly up to 28.7 µM
Source text: The goal of this screen is to discover new antimalarial compounds that act by inhibiting the development of the apicoplast in the malarial parasite Plasmodium falciparum. The biochemical processes that make this organelle essential for erythrocytic stage parasites are not well understood. However, antibiotics, such as azithromycin and tetracycline, which target the apicoplast translational machinery, have a potent antimalarial effect. […] We have developed a cell-based assay that measures parasite growth based on the expression of an integrated copy of a firefly luciferase reporter. To detect small molecules that cause this "delayed death phenotype, erythrocytes infected with the luciferase-expressing parasites were incubated with compounds for either one or two generations, corresponding to 48 and 96 hours, respectively. Compounds that inhibit parasite growth in the second generation, but not the first, should be enriched in antimalarials that target the apicoplast. Growth inhibition is detected by a decrease in luciferase activity. MLPCN Grant: R21 NS059500 Assay Provider: David Fidock and Eric Ekland, Columbia University Keywords: NIH Roadmap, MLPCN, MLI, MLSMR, qHTS, NCGC, qHTS, malaria, luciferase, viability
Four microliters of culture medium (RPMI 1640 with 0.5% w/v Albumax (GIBCO), 24 mM sodium bicarbonate and 10 ug/mL gentamycin) were dispensed by a Multi-drop Combi into white solid 1536-well plates (Grenier) and 23 nL compound was added by a pin tool. Four microliters of infected erythrocytes (2% hematocrit, 0.1% parasitemia final concentration) in culture medium were dispensed and the plates incubated for 96 hours at 37 C in 5% CO2. Two microliters of luciferase detection reagent was added and luminescence was detected by a ViewLux (PerkinElmer) reader
Potency means the concentration at half of the fitted maximal effect.

Row | SMILES | Potency
1 | NCCCNc1nc(N)c([N+](=O)[O-])c(NC2CCCCC2)n1 | 2.82 µM (active)
2 | CCc1nc(SCC(=O)N2c3ccccc3CC2C)c2c(C)c(C)sc2n1 (centres undefined) | 11.2 µM (active)
3 | O=C(c1ccc(Br)cc1)C(CN1CCOCC1)c1ccccc1 (centres undefined) | 3.98 µM (active)
4 | CCCc1cc(=O)n2nc(N3CCC(C(=O)N4CCN(c5ccc(OC)cc5)CC4)CC3)sc2n1 | 10 µM (active)
5 | Cc1nnnn1/C(=C\c1ccccc1)C(=O)OCC(=O)N1CC2(C)CC1CC(C)(C)C2 (centres undefined) | 10 µM (active)
6 | CCCCN(C)CCCNC(=O)c1cc(=O)[nH]c2ccc(S(=O)(=O)N3CCCCC3C)cc12 (centres undefined) | 1.12 µM (active)
7 | COc1ccc(/C=C2\CCC/C(=C\C=N\N(C)C)C2=O)cc1 | 12.6 µM (active)
8 | Cc1cccc(C)c1OCc1cc(C(=O)N(C)Cc2nc3ccccc3[nH]2)no1 | 14.1 µM (active)
9 | CCCc1cc(=O)n2nc(N3CCC(C(=O)NCc4ccc(C)o4)CC3)sc2n1 | 8.91 µM (active)
10 | CC(=O)c1ccccc1OCC(O)CN1CCN(C(c2ccccc2)c2ccccc2)CC1 (centres undefined) | 3.55 µM (active)
11 | C=C1C(=O)[C@@]23[C@H](O)C[C@@H]4C(C)(C)CC[C@H](O)[C@]4(C)[C@@H]2C[C@H](O)[C@@H]1[C@H]3O | 14.1 µM (active)
12 | COc1cc2c(cc1OC)CN(C(=O)COc1ccccc1[N+](=O)[O-])CC2 | 14.1 µM (active)
13 | COc1ccc(NC(=O)c2c(-c3c(Cl)cccc3Cl)noc2C)c(OC)c1 | 2.24 µM (active)
14 | CN(C)S(=O)(=O)c1ccc(Cl)c(NC(=O)CN2C(=O)NC(C)(C3CC3)C2=O)c1 (centres undefined) | 12.6 µM (active)
15 | O=C1c2cccc3cc([N+](=O)[O-])cc(c23)C(=O)N1CCN1CCCC1 | 12.6 µM (active)
16 | CC1CCC(NC(=O)CN(C)S(=O)(=O)c2ccc3c(c2)c(=O)n(C)c(=O)n3C)CC1 (centres undefined) | 3.98 µM (active)
17 | Cc1c(C(=O)C(=O)N2CCCc3ccccc32)c2ccccc2n1C | 12.6 µM (active)
18 | COc1ccccc1CCNC(=O)CCn1nc(C)c2c(C)n(-c3ccccc3)nc2c1=O | 7.94 µM (active)
19 | O=C(CN1CCN(c2ccc(F)cc2)CC1)Nc1ccc(S(=O)(=O)N2CCOCC2)cc1 | 10 µM (active)
20 | O=C(NCc1ccccn1)Nc1cc(Cl)ccc1Cl | 6.31 µM (active)
21 | Cc1coc2cc3oc(=O)c(CCC(=O)NCCCn4ccnc4)c(C)c3cc12 | 12.6 µM (active)
22 | Cc1ccc(-c2csc(SCC(=O)c3c(N)n(C4CC4)c(=O)[nH]c3=O)n2)cc1 | inactive
23 | CCCc1ccc(C(=O)NC(=O)c2ccccc2O)cc1 | 0.562 µM (active)

Row | SMILES | Potency
24 | CCC(C(=O)NCCc1ccccc1OC)n1nc(C)c2c(C)n(-c3ccccc3)nc2c1=O (centres undefined) | 10 µM (active)
25 | O=S(=O)(Nc1ccc(O)c(Sc2nc3ccccc3s2)c1)c1cccc2ccccc12 | 12.6 µM (active)
26 | Cc1ccccc1C(=O)N1CCN(c2ccc(NC(=O)c3ccc([N+](=O)[O-])o3)cc2)CC1 | 6.31 µM (active)
27 | Cc1ccc(C)c(N(CC(=O)Nc2cc(Cl)ccc2Oc2ccccc2)S(C)(=O)=O)c1 | 8.91 µM (active)
28 | CCC(=O)N1c2ccccc2NC2=C(C(=O)CC(c3ccco3)C2)C1c1ccco1 (centres undefined) | 10 µM (active)
29 | Cc1ccc(C)c(C(=O)CN2C3=NCCCN3c3ccccc32)c1 | 5.62 µM (active)
30 | Cc1ccccc1OCC(=O)NCCC1=CCCCC1 | inactive
31 | COc1ccccc1NC(=O)c1ccc2nc(-c3ccccc3)c(-c3ccccc3)nc2c1 | inactive
32 | COc1ccc(C)c2sc(NC(=O)CCS(=O)(=O)c3ccccc3)nc12 | inactive
33 | C/C(=C\C(=O)c1ccncc1)Nc1ccccc1O | 15.8 µM (active)
34 | COc1ccccc1C(=O)Nc1ccc2nc3n(c(=O)c2c1)CCCC3 | 3.55 µM (active)
35 | COc1ccc2[nH]cc(CCCN3C(=O)c4ccccc4C3=O)c2c1 | inactive
36 | COc1ccc(Nc2cc(Cl)ccc2C(=O)O)cn1 | inactive
37 | Cc1ccc(Nc2nc(NCc3ccco3)c3ccccc3n2)cc1 | 2 µM (active)
38 | CC1CCCC(NC(=O)c2cc(-c3ccncc3)nc3ccccc23)C1C (centres undefined) | 11.2 µM (active)
39 | CCC1S/C(=N/N=C/c2ccco2)N(Cc2ccccc2C)C1=O (centres undefined) | 10 µM (active)
40 | O=C(CN(c1ccc2c(c1)OCCO2)S(=O)(=O)c1ccccc1)NCc1ccc(Cl)cc1 | 12.6 µM (active)
41 | Cc1[nH]c(=O)[nH]c(=O)c1S(=O)(=O)N1CCCC(C(=O)N2CCN(c3cccc(C(F)(F)F)c3)CC2)C1 (centres undefined) | 8.91 µM (active)
42 | N=C(N)c1ccc(/C=C/c2ccc(C(=N)N)cc2O)cc1 | 0.251 µM (active)
43 | CN(Cc1ccc(Cl)c(Cl)c1)C(=O)C1=CC=CN2CCS(=O)(=O)N=C12 | 5.01 µM (active)
44 | OC(c1cc(-c2ccc(Cl)cc2)nc2ccccc12)C1CCCCN1 (centres undefined) | 0.251 µM (active)
45 | O=C(CCl)N1CCN(CC(=O)N2CCCC2)CC1 | 14.1 µM (active)
46 | CN(C)c1ccc(NC(=S)NC23CC4CC(CC(C4)C2)C3)cc1 | 1.58 µM (active)

Row | SMILES | Potency
47 | Cc1cc(C)n(-c2ccc(C(=O)Nc3ccc(S(=O)(=O)NCc4ccco4)cc3)cc2)n1 | 8.91 µM (active)
48 | Cc1cc(C)cc(NC(=O)c2ccc(CN3CCc4ccccc4C3)cc2)c1 | 11.2 µM (active)
49 | CCOC(=O)C1=C(NC(=S)NC(=O)c2ccccc2)c2ccccc2CC1(C)CC (centres undefined) | 11.2 µM (active)
50 | CCOc1ccc(N(C)C(=O)CCc2nnc3ccc(N4CCCCC4)nn23)cc1 | 7.94 µM (active)
51 | Cc1c(OCC(=O)NCc2cccnc2)ccc2c3c(c(=O)oc12)CCCC3 | 12.6 µM (active)
52 | COc1ccc(C(=O)/C=C/c2ccccc2)c(OC)c1 | 7.94 µM (active)
53 | CC(=O)O[C@H]1C(=O)[C@@]2(C)[C@H]([C@H](OC(=O)c3ccccc3)[C@]3(O)C[C@H](OC(=O)[C@H](O)[C@@H](NC(=O)c4ccccc4)c4ccccc4)C(C)=C1C3(C)C)[C@]1(OC(C)=O)CO[C@@H]1C[C@@H]2O | 0.501 µM (active)
54 | Cc1cccc(N2CCN(C(=O)C3CCN(c4ncnc5c4nc4n5CCCCC4)CC3)CC2)c1C | 11.2 µM (active)
55 | COc1ccccc1N1CCN(CCC(=O)Nc2ccc(F)cc2)CC1 | 12.6 µM (active)
56 | O=C(Nc1ccon1)c1nc[nH]c1C(=O)NCc1ccccc1 | 7.94 µM (active)
57 | O=S(=O)(c1ccc(SCCO)nc1)N1CCOCC1 | inactive
58 | CCOc1ccc(C2C3=C(Nc4nc(N)[nH]c(=O)c42)c2ccccc2C3=O)cc1 (centres undefined) | 10 µM (active)
59 | O=C(CCl)NCCN1C(=O)S/C(=C\c2cccnc2)C1=O | 5.01 µM (active)
60 | O=C(CSc1c2c(nc3ccccc13)CCCC2)NCc1ccco1 | inactive
61 | OC1(c2cccs2)CN(c2ccc(Cl)cc2)C2=[N+]1CCCC2 (centres undefined) | 6.31 µM (active)
62 | CCCC(=O)Nc1nnc(CC(=O)N2CCCC2)s1 | inactive
63 | CSc1ccccc1OCc1cc(C(=O)NCCCn2nc(C)cc2C)no1 | 12.6 µM (active)
64 | COC(=O)c1cc(=O)n(Cc2cccs2)c(=Nc2ccccc2)s1 | inactive
65 | O=C(NC1CCCCC1)C(c1ccncc1)N(Cc1ccccc1)C(=O)c1ccc(-c2ccccc2)[nH]1 (centres undefined) | 3.98 µM (active)
66 | Cc1ccc(Cn2c(C)nc3c(c2=O)c2nc4ccccc4nc2n3Cc2ccco2)cc1 | 5.01 µM (active)
67 | O=C(CN1C(=O)/C(=C/c2ccc(F)cc2)SC1=S)N1CCN(CCc2ccccn2)CC1 | 15.8 µM (active)
68 | CCNc1ccc(Br)cc(C(=O)/C=C/c2c(Cl)cccc2Cl)c1=O | 7.08 µM (active)
69 | O=c1c(Cl)c(Cl)cnn1Cc1nnc(-c2ccc(Cl)cc2)o1 | 12.6 µM (active)

Row | SMILES | Potency
70 | O=c1oc2ccccc2c(O)c1CN1CCCCC1 | inactive
71 | Cc1cc(=O)oc2c1ccc1oc(/C(=N/O)c3ccccc3)c(C)c12 | 4.47 µM (active)
72 | CCOc1ccc(NC(=O)CC2C(=O)N(c3ccccc3)C(=O)N2CCOC)cc1 (centres undefined) | inactive
73 | Cc1[nH]c2ccccc2c(=O)c1C(=O)/C=C/c1ccccc1 | 3.55 µM (active)
74 | O=C(C#Cc1ccccc1)Nc1ccccc1F | 12.6 µM (active)
75 | Cc1ccc2c(c1)C1CC(C)(O2)N(c2cccc(C(=O)N3CCN(c4ccccn4)CC3)c2)C(=O)N1 (centres undefined) | 12.6 µM (active)
76 | Cc1ccc(/C=N/NC(=O)CSc2nc3ccccc3c(=O)n2-c2ccccc2C)s1 | 6.31 µM (active)
77 | O=C(c1cccs1)N1N=C(c2ccccc2)CC1c1ccccc1O (centres undefined) | 2.82 µM (active)
78 | COc1cccc(NC(C)C(=O)Nc2cc([N+](=O)[O-])ccc2Cl)c1 (centres undefined) | 3.16 µM (active)
79 | O=C(CCCl)Nc1nc2c(s1)CCc1ccccc1-2 | 11.2 µM (active)
80 | Cc1cccc(C)c1Nc1c(-c2ccc(N3CCOCC3)cc2)nc2ncccn12 | 12.6 µM (active)
81 | N#Cc1ccc(Oc2ccc(-c3nc4ccccc4nc3-c3ccccc3)cc2)cc1C#N | 0.708 µM (active)
82 | CCCN1C(=O)c2ccccc2NC1c1ccc(OC)cc1O (centres undefined) | 11.2 µM (active)
83 | Nc1nc(C2CC2)c(Sc2sc(N)nc2C2CC2)s1 | inactive
84 | COc1ccc(OCCOc2ccc(S(=O)(=O)N3CCCC3)cc2C(N)=O)cc1 | 10 µM (active)
85 | O=C(COc1ccccc1)NNc1c2ccccc2nc2ccccc12 | 5.01 µM (active)
86 | O=C(N/N=C/c1ccc([N+](=O)[O-])cc1)c1cccc(N2CCCC2=O)c1 | 10 µM (active)
87 | CCCCN(CCCNC(=O)C1CCN(C(=O)c2cc3sccc3n2C)CC1)Cc1ccccc1 | 0.562 µM (active)
88 | COc1ccc(S(=O)(=O)Nc2cccc(-c3ccc(N4CCCCCC4)nn3)c2)c(OC)c1 | 11.2 µM (active)
89 | CSc1nc(C)c(C(=O)C[n+]2ccc(C)cc2)cc1C#N | 14.1 µM (active)
